# In PubChem BioAssay:
# The source made the active and inactive calls.
# How the values were obtained:
# Albumin (Bos taurus) = Albumin (Bos taurus) (UniProt P02769); test: compounds binding labelled BSA control protein – biochemical, small-molecule microarray, Alexa647 label, 635/667 nm fluorescence, artefact control for SMM control protein annotation, profiling panel (AID 1118); conditions: BSA-A647 binding, fluorescence 635 nm, higher = more signal;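 further: score merges 667 nm emission intensity and signal-to-noise per printed compound spot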
# [1] = probe aXIP binding to arrayed compounds – biochemical, NeuroSMM set, 635/667 nm fluorescence, primary screen (AID 1119); conditions: small-molecule microarray, higher = more signal, called active from +8 up or from −8 down;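 further: probe is the protein aXip251-270 applied at 1 µg/mL to compound-printed slides; binding of probe to printed compounds measured as 667 nm fluorescence plus signal to noise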
# [2] = probe aNOTCH3 binding on compound microarray – biochemical, small-molecule microarray, 635/667 nm fluorescence, primary screen (AID 1120); conditions: higher = more signal;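 further: probe is a biotin-tagged antibody raised against NOTCH3 rather than NOTCH3 protein; score merges spot fluorescence near 667 nm with spot signal to noise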
# [3] = probe aNOTCH2 binding on compound microarray – biochemical, small-molecule microarray, 635/667 nm fluorescence, primary screen (AID 1121); conditions: higher = more signal;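 further: score merges feature fluorescence read at 667 nm with its signal to noise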
# [4] = biological target: Carbonic anhydrase 2 (Homo sapiens) (UniProt P00918); test: compounds binding carbonic anhydrase 2 – biochemical, small-molecule microarray, Alexa647-labelled CAII, profiling panel (AID 1122); conditions: CAII-A647 binding fluorescence, higher = more signal
# [5] = COS7 lysate on small-molecule microarray, probe aHis, 635 nm (AID 1123); conditions: COS7 cell lysate, fluorescence, higher = more signal;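 further: z-score combines 667nm fluorescence intensity with signal-to-noise per printed compound spot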
# [6] = probe aLAP1 signal on lysate-treated microarray – cell lysate, small-molecule microarray, COS7 lysate, primary screen (AID 1124); conditions: probe aLAP1, fluorescence, higher = more signal;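 further: lysate comes from COS7 cells expressing LAP1 and is applied at 0.3 µg/mL; score merges spot fluorescence near 667 nm with signal-to-noise over triplicate slides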
# Sam68 (KHDRBS1) = test: compounds binding KHDRBS1 protein – biochemical, small-molecule microarray, 635 nm fluorescence, primary screen (AID 1125); conditions: higher = more signal;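 further: score merges 667 nm channel intensity with signal to noise over triplicate slides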
# [7] = test system: Chordin-like protein 2 (CHRDL2); test: compounds binding chordin-like 2 – biochemical, small-molecule microarray, 635 nm fluorescence, primary screen (AID 1126); conditions: fluorescence 635 nm, higher = more signal;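 further: printed compound slides probed with Chrdl2 protein at 4 µg/mL for 1 h at 4 C; score merges 667 nm emission intensity with signal to noise over three replicate slides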
# [8] = biological target: Concanavalin-A (Canavalia ensiformis) (UniProt P02866); test: compounds binding concanavalin A lectin – biochemical, small-molecule microarray, Alexa647 label, 635 nm, artefact control for SMM control protein annotation, primary screen (AID 1127); conditions: ConA-A647 binding fluorescence, higher = more signal;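 further: z combines 667 nm emission intensity with signal-to-noise across three replicate slides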
# Concanavalin-A (Canavalia ensiformis), sequence (P02866 whole entry, looked up): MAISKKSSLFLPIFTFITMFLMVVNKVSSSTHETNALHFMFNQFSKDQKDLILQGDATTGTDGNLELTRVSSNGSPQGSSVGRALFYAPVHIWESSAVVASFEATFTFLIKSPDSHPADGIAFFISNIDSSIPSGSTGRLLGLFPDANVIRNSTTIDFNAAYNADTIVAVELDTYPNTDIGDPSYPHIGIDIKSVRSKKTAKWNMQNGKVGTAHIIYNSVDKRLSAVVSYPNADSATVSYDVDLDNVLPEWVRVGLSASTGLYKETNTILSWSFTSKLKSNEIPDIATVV
# Albumin (Bos taurus), sequence (P02769 whole entry, looked up): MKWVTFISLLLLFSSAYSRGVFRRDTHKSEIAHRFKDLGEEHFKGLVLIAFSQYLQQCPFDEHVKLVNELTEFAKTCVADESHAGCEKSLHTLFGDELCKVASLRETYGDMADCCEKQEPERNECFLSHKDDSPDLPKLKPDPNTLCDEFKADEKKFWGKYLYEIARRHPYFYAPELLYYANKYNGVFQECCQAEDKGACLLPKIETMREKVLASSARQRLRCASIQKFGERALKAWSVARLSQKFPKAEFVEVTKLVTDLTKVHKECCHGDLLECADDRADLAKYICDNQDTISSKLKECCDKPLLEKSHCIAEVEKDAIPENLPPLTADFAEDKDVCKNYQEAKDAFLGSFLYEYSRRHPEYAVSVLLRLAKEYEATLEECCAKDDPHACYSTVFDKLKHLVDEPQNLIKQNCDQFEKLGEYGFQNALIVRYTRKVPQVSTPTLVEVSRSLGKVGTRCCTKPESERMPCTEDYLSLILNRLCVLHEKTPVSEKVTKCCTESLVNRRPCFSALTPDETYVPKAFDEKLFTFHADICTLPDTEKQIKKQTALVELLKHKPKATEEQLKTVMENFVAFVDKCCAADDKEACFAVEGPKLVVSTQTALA
Compound,composite z-score (Albumin (Bos taurus)),composite Z-score [1],composite z-score [2],composite z-score [3],composite z-score [4],composite z-score [5],composite z-score [6],composite z-score (Sam68 (KHDRBS1)),composite z-score [7],composite z-score [8]
CN(C)CCCNC(=O)[C@@H]1c2ccccc2C(=O)N(Cc2ccccc2)[C@H]1c1ccc(CO)cc1,-0.688,0.799 (inactive),-0.0971,-0.205,0.196,0.662,1.37,-0.0257,-0.623,-0.312
CO[C@H]1COC(=O)[C@H](C)NC(=O)[C@@H](C)COC(=O)CC=C[C@@H]1C,-0.331,0.0462 (inactive),-0.0391,-0.192,-0.336,-0.851,-0.0193,0.41,0.858,0.303
O=C1[C@H]2[C@H]3[C@H](O)[C@H](O)CC(=NOC[C@@H](O)COCc4ccco4)[C@H]3CC[C@H]2C(=O)N1C1CCCCC1,-0.709,-0.47 (inactive),0.0459,-0.258,-0.379,-0.317,-0.342,0.191,1.42,-0.843
CCOC(=O)C[C@H]1[C@H](OC(=O)c2cc3ccccc3oc2=O)[C@@H](NC(=O)c2ccc3ccccc3n2)c2cc(OCCCO)ccc2N1C(=O)c1ccccc1,0.328,0.946 (inactive),0.154,-0.0424,0.639,0.476,0.668,0.604,0.789,0.728
O[C@@H](Cc1ccccc1)[C@H]1C2C=CCCC(c3ccccc3)=C2CN1Cc1cccc(Cl)c1 (stereo not given in full),-0.158,0.257 (inactive),-0.027,-0.0746,0.371,0.981,0.466,1.31,0.441,0.235
CC1(C)OCC(C(O)C2=CCCCC2=O)CO1 (stereo not given),0.157,0.0887 (inactive),0.119,0.148,0.548,0.395,0.697,0.826,0.883,1.01
O=C1[C@H]2[C@H]3[C@H](O)[C@H](O)CC(=NO[C@@H]4O[C@H](CO)[C@@H](O)[C@H](O)[C@H]4O)[C@@H]3CC[C@H]2C(=O)N1Cc1ccc2c(c1)OCO2,-0.037,0.484 (inactive),-0.004,-0.18,0.376,0.542,-0.211,0.907,0.538,0.211
CCCC[C@H]1OB(O)C[C@H]2C1=C(C)C[C@H]1C(=O)N(C)C(=O)[C@H]12,0.748,0.506 (inactive),0.16,-0.117,0.328,0.326,0.308,1.08,0.311,0.321
C#C[C@@H](CC)O[Si](C#Cc1ccc(Oc2ccccc2)cc1)(C(C)C)C(C)C,-0.109,0.317 (inactive),0.122,-0.11,0.535,0.476,0.339,1.3,0.234,0.218
CC(C)=CCCC(C)=CCON=C1C[C@@H](O)[C@@H](O)[C@@H]2[C@@H]3C(=O)N(C[C@@H]4CCCO4)C(=O)[C@@H]3CC[C@@H]12,-0.506,2.86 (inactive),-0.0328,-0.0907,0.452,0.877,-0.108,1.3,1.39,0.296
C[C@@H](c1ccccc1)N1C(=O)[C@H]2[C@H]3[C@H](O)[C@H](O)CC(=NOC[C@@H](O)COCc4ccco4)[C@@H]3CC[C@H]2C1=O,0.819,0.528 (inactive),-0.161,-0.185,0.279,-0.359,-0.254,-0.779,-0.727,-1.07
CN1C(=O)C2C=CC(C(O)c3ccc(I)cc3)N(NC(=O)OC(C)(C)C)C2C1=O (stereo not given),0.825,-0.252 (inactive),0.435,0.17,0.719,2.18,0.555,1.31,-0.294,0.898
CC(C)NC(=O)[C@@]1(C)c2ccccc2C(=O)N(Cc2cc(F)cc(C(F)(F)F)c2)[C@H]1c1ccc(CO)cc1,0.293,0.74 (inactive),0.191,-0.102,0.645,1.03,0.433,1.23,0.153,0.674
CCOC(=O)[C@H](CC(C)C)NC(=O)CCC1CC(OC(=O)NCc2cccc3ccccc23)CC2(CCCC(COC(=O)NCCN3CCOCC3)O2)O1 (stereo not given in full),0.363,0.0928 (inactive),-0.0014,-0.19,0.306,0.934,0.324,1.3,0.915,0.793
CCN1C(=O)[C@H]2[C@H]3[C@H](O)[C@H](O)CC(=NOCc4ccccc4)[C@H]3CC[C@H]2C1=O,-0.0796,0.0894 (inactive),0.0258,-0.041,0.336,0.452,0.491,-0.144,0.248,0.21
C[C@H](c1ccccc1)N1C(=O)[C@H]2[C@H]3[C@H](O)[C@H](O)CC(=O)[C@@H]3CC[C@H]2C1=O,0.493,0.17 (inactive),0.148,-0.114,0.496,0.13,0.876,-0.0681,0.604,0.162
CC1CC/C=C\[C@H]2OC34C=CCN(C(C)C)C(=O)[C@H]3N(CCCO)C(=O)[C@@H]4C2C(=O)O1 (stereo not given in full),0.468,-1.03 (inactive),-0.0018,-0.0621,0.9,0.702,0.962,-0.499,-0.951,-1.74
CCOC(=O)C1=CCC(c2cc3ccccc3[nH]2)NC1 (stereo not given),0.653,0.0894 (inactive),0.173,0.069,0.63,1.7,0.944,0.689,0.215,-0.668
C[C@@H]1C=CCC(=O)OC[C@H](C)C(=O)OC[C@H]2O[C@H]1C=C[C@H]2O,0.411,-0.18 (inactive),0.2,-0.0795,0.116,0.544,0.0137,0.0768,0.458,0.227
O=C1[C@H]2[C@H]3[C@H](O)[C@H](O)CC(=NOCc4ccccc4)[C@H]3CC[C@H]2C(=O)N1c1cccc(Oc2ccccc2)c1,0.442,-0.171 (inactive),0.0793,-0.161,0.144,1.14,0.229,1.05,-0.0086,0.707
CCN1C(=O)[C@H]2[C@H]3[C@H](O)[C@H](O)CC(=NOCc4ccccc4)[C@@H]3CC[C@H]2C1=O,-0.0633,1.92 (inactive),0.302,-0.186,0.0453,0.37,1.74,0.598,0.589,0.7
COC(=O)[C@@]1(Cc2ccccc2)[C@H]2c3cc(C(=O)N4CCCC4)n(Cc4ccccn4)c3C[C@H]2CN1C(=O)c1ccccc1,0.939,0.193 (inactive),0.697,0.284,0.834,3.44,0.596,1.29,0.331,1.04
CC(C)(C)N1C(=O)[C@H]2[C@H]3[C@H](O)[C@H](O)CC(=NOCc4ccccc4)[C@@H]3CC[C@H]2C1=O,0.8,0.588 (inactive),0.111,-0.131,0.675,0.384,0.532,1.17,0.831,0.694
CO[C@@H]1COC(=O)CC=C[C@@H](C)[C@@H]2C=C[C@H](O)[C@@H](COC(=O)CCC[C@H]1C)O2,-0.203,0.135 (inactive),0.0319,-0.184,-0.455,-1.2,0.0206,0.0503,1.3,-0.239
O=C1[C@H]2[C@H]3[C@H](O)[C@H](O)CC(=NOCc4ccccc4)[C@@H]3CC[C@H]2C(=O)N1Cc1ccccc1,0.55,-0.119 (inactive),-0.0043,-0.14,0.251,-0.256,-0.355,0.598,0.417,-0.0677
CC(C)[C@@H](OCc1ccccc1)[C@H](C)C=NO[C@H](C)c1cn([C@H](CO)Cc2ccccc2)nn1,0.0792,0.0599 (inactive),-0.0362,-0.163,0.0227,0.544,0.294,1.01,0.779,0.392
CN(C)CCCNC(=O)[C@@H]1c2ccccc2C(=O)N(Cc2cc(F)cc(C(F)(F)F)c2)[C@H]1c1ccc(CO)cc1,0.277,0.451 (inactive),-0.0976,-0.114,0.783,0.969,0.578,0.946,1.08,0.21
